Test results from PubChem BioAssay AID743158 (Broad Institute, 2013).
Results with a measured potency or affinity are listed apart. Calls of active or inactive are those of the source.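 Rule for the calls: active = cell killing with a fitted half-maximal concentration at most twice the top valid dose tried; inconclusive = flat fit between -70 and -30 percent, or an invalid fit; inactive = the rest.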

Experiment: A549 cell cytotoxicity, dose response, cytotoxicity control, CellTiter-Glo luminescence, dry powder, set 5 (AID 743158)
Settings: A549 viability, CellTiter-Glo ATP luminescence, 72 h; series mostly up to 26 µM; activity change, negative = cytotoxicity: at the top concentration

Structure (SMILES) | activity change, negative = cytotoxicity | outcome
CCOC(=O)c1c(-c2ccc(F)cc2)csc1NC(=O)CN1CCN(C)CC1 | 5.49% (inactive) | –
Cc1ccc2c(c1)[nH]c(=S)n2CCOc1ccccc1 | 22.8% (inactive) | –
Fc1ccccc1OCCn1c(=S)[nH]c2ccccc21 | 8.89% (inactive) | –
Cc1ccc(OCCn2c(=S)[nH]c3ccccc32)c(C(C)C)c1 | – | inactive
Cc1ccc(OCCn2c(SCCO)nc3ccccc32)c(C(C)C)c1 | -1.14% (inactive) | –
S=c1[nH]c2ccccc2n1CCOc1ccc(Cl)cc1 | 21.4% (inactive) | –
COC(=O)C1=C(C)N(Cc2ccc(Br)cc2)C(=S)NC1c1ccc(OC)cc1 (configuration not stated) | 7.24% (inactive) | –
Cc1ccc(OCCn2c(=S)[nH]c3ccccc32)cc1 | -5.22% (inactive) | –
COC(=O)C1=C(C)N(Cc2ccc(Cl)cc2)C(=S)NC1c1ccc(Br)cc1 (configuration not stated) | 10.9% (inactive) | –
Fc1cccc2c1[nH]c(=S)n2CCOc1ccccc1 | 22.4% (inactive) | –
Cc1ccc(C(C)C)c(OCCn2c(=S)[nH]c3ccccc32)c1 | -4.67% [at 12 µM] (inactive) | –
COC(=O)C1=C(C)N(Cc2ccc(F)cc2)C(=S)NC1c1cccc(F)c1 (configuration not stated) | 12.2% (inactive) | –
COC(=O)C1=C(C)N(Cc2ccc(Br)cc2)C(=S)NC1c1ccc(F)cc1 (configuration not stated) | 14.4% (inactive) | –
Cc1ccccc1OCCn1c(=S)[nH]c2ccccc21 | 6.12% (inactive) | –
CCOc1ccc(OCCn2c(=S)[nH]c3ccccc32)cc1 | -5.18% (inactive) | –
O=c1[nH]c2ccccc2n1CCOc1ccccc1 | – | inactive
S=c1[nH]c2ccccc2n1CCOc1ccccc1 | -11.1% (inactive) | –
Cc1ccc(OCCn2cnc3ccccc32)cc1 | 13.4% (inactive) | –
Cc1ccc(OCCn2c(C)nc3ccccc32)cc1 | 15.3% (inactive) | –
c1ccc(OCCn2cnc3ccccc32)cc1 | -5.44% (inactive) | –
S=c1[nH]c2cccc(Cl)c2n1CCOc1ccccc1 | 3.73% (inactive) | –
Cc1cccc(OCCn2c(=S)[nH]c3cc(C(F)(F)F)ccc32)c1 | -7.82% (inactive) | –
COC(=O)C1=C(C)N(Cc2ccccc2)C(=S)NC1c1ccc(Br)cc1 (configuration not stated) | 11.9% (inactive) | –
CCOC(=O)c1c(NC(=O)CN2CCN(C)CC2)sc(C)c1-c1ccc(C)cc1 | 1.65% [at 12 µM] (inactive) | –
CCOC(=O)c1c(-c2ccc(F)cc2)csc1NC(=O)CN1CCN(CC)CC1 | 7.96% (inactive) | –
CCOC(=O)c1c(-c2ccc(OC)cc2)csc1NC(=O)CN(C)CC(=O)N(C)C | -0.238% (inactive) | –
CCOC(=O)c1c(NC(=O)CNCCN(C)C)sc(C)c1-c1ccccc1 | 19.6% (inactive) | –
